The assay in a line: RPMI8226 myeloma cell viability, profiling panel, resazurin fluorescence, basal, 24 h, PK04 Diversity Set (AID 1180).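 Note: RPMI8826 multiple myeloma cell line at 5000 cells per well; test concentration not given here.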 Conditions: higher = more signal. A general note: The colour change of resazurin is a common sign of viable cells or microbes.
The compound `COC(=O)CC=C[C@H](C)[C@H](CO)NS(=O)(=O)c1ccc(C)cc1` had a z-score of 0.139. As to `Cc1cc2c(nc1C)CCCN2CC(C)ON=C1[C@H]2CCn3c(=O)n(-c4ccccc4)c(=O)n3[C@H]2[C@H](O)[C@@H]2O[C@H]12` (stereo not given in full), the z-score was -0.745.

`CC(C)OC(=O)C=C1C[C@@H](c2ccc(C#N)cc2)O[C@@H](c2ccc(C#N)cc2)O1` displayed a z-score of -0.312.

Turning to `CO[C@H]1COC(=O)[C@H](C)COC(=O)CC=C[C@@H](C)[C@H](OC)COC(=O)CC=C[C@@H]1C`, the z-score was 0.129. The compound `CC(CCN1CCc2nc(-c3ccccc3)c(-c3ccccc3)cc2C1)=NO[C@@H](C)c1cn([C@H](CO)Cc2ccccc2)nn1` came in with a z-score of -0.914. Consider `COc1ccc([Si](C)(C)[C@@H]2[C@@H](CC(=O)N3CCC[C@H]3CO)O[C@]3(C(=O)N(Cc4cccc(N5CCC5=O)c4)c4ccccc43)[C@H]2C)cc1`, for which the z-score was -3.51. For `COc1ccccc1CN1C(=O)c2ccccc2[C@@H](C(=O)NCC(F)(F)F)[C@@H]1c1ccc(CO)cc1` the value was 0.268. For `[N-]=[N+]=NCc1ccccc1[C@@H]1OC(c2ccc(OCCCO)cc2)=N[C@]1(Cc1ccccc1)C(=O)N1CCOCC1` the value was -0.425. For `CC(C)(C)OC(=O)CC[C@]1(C(=O)NCc2ccccc2)N=C(c2ccc(OCCCO)cc2)O[C@H]1c1ccccc1` the value was -0.135; for `CC1CC/C=C\[C@H]2OC34C=CCN(Cn5nnc6ccccc65)C(=O)[C@H]3N(CCO)C(=O)[C@@H]4C2C(=O)O1` (stereo not given in full), 1.04; for `CCOC(=O)CCN1C(=O)[C@H]2[C@H]3[C@H](O)C=CC(=O)[C@@H]3CC[C@H]2C1=O`, 0.353. Take `O=C1C[C@@H](O)[C@@H](O)[C@@H]2[C@@H]3C(=O)N(Cc4ccc5c(c4)OCO5)C(=O)[C@@H]3CC[C@@H]12`: the z-score was -0.707. Consider `CCN1C(=O)[C@H]2[C@H]3[C@H](O)[C@H](O)CC(=NO[C@@H]4O[C@H](CO)[C@@H](O)[C@H](O)[C@H]4O)[C@@H]3CC[C@H]2C1=O`, for which the z-score was -0.922. The value for `C#CCCCON=C1C[C@@H](O)[C@@H](O)[C@@H]2[C@@H]3C(=O)N(Cc4ccccc4)C(=O)[C@@H]3CC[C@H]12` was 0.781.

With `C[C@@H](c1ccccc1)N1C(=O)[C@H]2[C@H]3[C@H](O)[C@H](O)CC(=NNC(=O)OCc4ccccc4)[C@H]3CC[C@H]2C1=O`, the z-score stood at 0.368.

Take `COC(=O)[C@H](C)NC(=O)CCC1CC(OC(=O)NCc2cccc3ccccc23)CC2(CCCC(COC(=O)NCCc3ccc(Cl)cc3)O2)O1` (stereo not given in full): the z-score was found to be 0.413. The value for `CCc1cc2c(nc1CC)CCN(CCC(C)=NOC(C)CN1CCCc3nc(C)c(C)cc31)C2` (stereo not given) was -0.615. On to `COC(=O)[C@@]1(Cc2ccc(OC)cc2)[C@H]2c3cc(C(=O)N4CCCC4)n(Cc4cc(F)c(F)c(F)c4)c3C[C@H]2CN1C(=O)c1ccccc1`, for which the z-score is -3.1. The value for `CN1C(=O)C2C=CC(C(O)c3ccc(Br)cc3)N(N(c3ccccc3)c3ccccc3)C2C1=O` (stereo not given) was -0.629; that for `CCOC(=O)NN=C1C[C@@H](O)[C@@H](O)[C@@H]2[C@@H]3C(=O)N(CC)C(=O)[C@@H]3CC[C@@H]12` was -0.423.

In the case of `O=C(CS)NCCCCCNC(=O)[C@@H]1C[C@@H]2C(=O)N[C@@H](Cc3ccccc3)C(=O)N2[C@@H]1c1ccc(O)cc1`, the z-score was 0.252. For `C=CC[C@]1(C(=O)NCc2ccccc2)N=C(c2ccc(OCCCO)cc2)O[C@H]1c1ccccc1` the value was -0.0458. On to `O=C1[C@H]2[C@H]3[C@H](O)[C@H](O)CC(=NOCc4ccccc4)[C@H]3CC[C@H]2C(=O)N1c1cccc(Oc2ccccc2)c1`, for which the z-score came out at 0.564. `COC(=O)CC=C[C@@H](C)[C@H](OC)c1ccccc1Br` showed a z-score of 0.0866. The compound `CCN1C(=O)[C@H]2[C@H]3[C@H](O)C=CC(=O)[C@@H]3CC[C@H]2C1=O` displayed a z-score of -0.194.

The record behind these values is PubChem BioAssay.
